High-throughput results: PubChem, Columbia University Molecular Screening Center
HUVEC tox TNFa = HUVEC cytotoxicity counter-screen, TNF alpha stimulated; AID 848; hit rate 0.17% among 93,000; cell count reduction, % at 2 µM; HUVEC TNFalpha-stimulated, Hoechst cell count, imaging;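 active = cell count reduction exceeding the screen mean by over 5 SD, scaled to untreated wells per plate, cut at about 78% in these data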;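 also: cells counted after 24 h of TNF alpha exposure following the 1 h pretreatment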
NFkB transloc pot = enhances IL-1B driven NFkB nuclear translocation; HUVEC IL-1B NFkB p65 nuclear translocation imaging; activation, % at 2 µM; hit rate 0.3% among 94,000; AID 819;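 active = activation above 40%, about the mean plus 3 SD, also judged a hit on visual image review; inconclusive = activation above 40% but not a hit on visual review; inactive = activation not above 40% and no visual hit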;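 also: percent activation is computed from the nuclear over cytoplasmic p65 intensity ratio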
HUVEC tox IL1B = toxic to HUVEC cells under IL-1B stimulation; HUVEC cell count loss, Hoechst imaging, IL-1B stimulated; cell count reduction, % at 2 µM; hit rate 0.41% among 94,000;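 active = cell count reduction more than 3 SD above the screen-wide mean, cut at about 70% in these data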;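 also: normalized per plate to untreated control cells as the no-loss baseline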
VCAM1 TNFa inh = reduces TNF alpha induced VCAM1 expression in HUVEC; hit rate 0.48% among 95,000; AID 802; inhibition, % at 2 µM; HUVEC TNFa-induced VCAM-1 immunofluorescence, high-content imaging;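 active = inhibition above the batch mean plus 3 SD, with images confirmed as a hit by eye, cut at about 37% in these data; inconclusive = inhibition above that limit but hit not confirmed in images; inactive = inhibition not above that limit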;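 also: 0% = TNF-stimulated DMSO wells and 100% = unstimulated control wells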
IL1B NFkB inh = blocks IL-1B driven NFkB nuclear translocation in HUVEC cells; HUVEC IL-1B NFkB p65 nuclear translocation imaging; inhibition, % at 2 µM; hit rate 0.43% among 94,000; AID 796;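 active = inhibition above about 30% together with a positive call from visual inspection of the well image, limit read from the data; inconclusive = inhibition above a set limit but visual check negative; inactive = inhibition not above a set limit, visual check negative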;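 also: nuclear over cytoplasmic p65 intensity ratio measured by imaging; 0% = IL-1B stimulated DMSO wells and 100% = unstimulated DMSO wells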
* marks the source's active call; other numbers are inactive results; ? = inconclusive; / = no result given. A selection: hits, their analogues and other compounds. The true share with any hit is near 1.5%.

SMILES | HUVEC tox TNFa | NFkB transloc pot | HUVEC tox IL1B | VCAM1 TNFa inh | IL1B NFkB inh
O=C(c1ccc(Cl)cc1)N1CCCOC1 | 75 | -1 | -6 | 100* | 1
CNc1nc(SCc2ccc(C)cc2)nc2c1CCCC2 | 6 | -42 | -10 | -10 | 42*
O=C(Cn1c(NCCO)nc2ccccc21)c1ccc(Cl)cc1 | -8 | 1 | -8 | -40 | -1
Cc1ccn(CCSCC(=O)O)n1 | -11 | 4 | 86* | -8 | -4
Cc1ccc(C)c(N(CC(=O)NC2CCCC2)C(=O)c2cc3cc4cc(C)ccc4nc3s2)c1 | 84* | 0 | 16 | 48 | 0
COc1cc(S(=O)(=O)n2nc(C)cc2C)c(OC)cc1Cl | -9 | -46 | -21 | -8 | 46*
CCOP(=O)(O)c1ccccc1OCCCCCOc1ccccc1P(=O)(O)OCC | 6 | 9 | 2 | -14 | -9
C=CCSc1nc(C)c2cc(C)cc(C)c2n1 | -2 | -13 | -114 | 14 | 13
Cc1nc([N+](=O)[O-])c(Br)n1CC(=O)c1ccc(Br)cc1 | -18 | / | / | 40* | /
CCc1ccc(C(=O)Cn2ncc(Cl)c(Cl)c2=O)cc1 | -13 | -56 | 5 | 16 | 56*
Cc1ccc(O)c(NC(=O)CCC2CCCCC2)c1 | 26 | -4 | 23 | 79* | 4
CSc1ccc(-c2nnn(Cc3ccccn3)n2)cc1 | 8 | 11 | -15 | 12 | -11
Cc1cccc(C)c1NC(=O)C(c1ccc(Cl)cc1Cl)N1CCCCC1 (configuration not stated) | -2 | 2 | -21 | -2 | -2
COCCN(CC(=O)NCc1ccccc1)C(=O)CCC(=O)Nc1nccs1 | -21 | 41* | 2 | 0 | -41
Cc1n[nH]c(=O)nc1Nc1ccc(O)cc1 | 2 | 9 | 11 | -2 | -9
O=C(c1ccco1)c1cn[nH]c1-c1ccc(Cl)cc1O | -4 | -6 | 12 | -13 | 6
Cc1ccc(CN2CCC(c3nc4ccc(Cl)cc4[nH]3)CC2)cc1 | 0 | -34 | 0 | -6 | 34*
COc1ccc(-c2nnc(SCc3ccccc3F)o2)cc1 | -1 | 0 | 15 | 5 | 0
CC1(C)N(OCc2ccccc2)C(=O)C(=O)N(OCc2ccccc2)C1(C)C | -25 | 3 | -16 | 2 | -3
COc1cc(C2C(C#N)=C(N)Oc3cc(N(C)C)ccc32)cc2c1OCO2 (configuration not stated) | 68 | -27 | 57 | 97* | 27
CC1Oc2ccccc2C=C1/C=C1/SC(N2CCOCC2)=NC1=O (configuration not stated) | 13 | -10 | 0 | 52* | 10
O=C(Nc1ccccc1)OCCNC(=O)c1ccccc1 | -7 | 40* | -66 | 20 | -40
O=C(NCc1ccco1)C1CC(=O)N(c2ccc(F)cc2)C1 (configuration not stated) | -25 | -8 | 5 | 85* | 8
Cc1ccc(CCNC(=O)Cn2cccc2)cc1 | -8 | -98 | 88* | 5 | 98*
Cc1ccc(C(=O)C(OC(=O)CN2C(=O)c3ccccc3C2=O)c2ccccc2)cc1C (configuration not stated) | -9 | 15 | -7 | -22 | -15
SMILES | HUVEC tox TNFa | NFkB transloc pot | HUVEC tox IL1B | VCAM1 TNFa inh | IL1B NFkB inh
N#CC(c1ccc(O)cc1)N1CCOCC1 (configuration not stated) | / | 29 | -33 | / | -29
CCC(=O)Nc1cccc(C(=O)/C=C/c2cc(Br)ccc2OC)c1 | 5 | -2 | 12 | 69* | 2
COc1cc(C(=O)N/N=C/c2ccsc2C)cc(OC)c1OC | 55 | -21 | 22 | 57* | 21
CCc1nnc(-n2nc(C)cc2-c2ccccc2)n1N | 1 | -97 | 95* | 16 | 98*
COC(=O)c1ccc2c(c1)C(C)(C)C(/C=C/c1ccc(O)cc1)=[N+]2C | 3 | -34 | -6 | 24 | 34*
CCCOC(=O)c1ccc(-n2nnnc2SCC(=O)N2CCCCC2)cc1 | -6 | -12 | -13 | -3 | 12
Fc1ccc(C2C3=C(Nc4ncnn42)c2ccccc2OC3c2ccncc2)cc1 (configuration not stated) | -14 | 5 | -31 | 3 | -6
CCOC(=O)c1cccc(NC(=O)CSc2nnc(-c3ccoc3C)n2CCOC)c1 | 91* | 0 | 17 | 50 | 0
COc1ccc2c3c(c(=O)oc2c1OCC(N)=O)CCCC3 | -6 | 8 | -19 | 4 | -8
Clc1ccc(-c2nnc3sc(-c4ccc(Br)o4)nn23)cc1 | -11 | 3 | 1 | 1 | -4
